The list is a sample of the results.
aSyn UTR act: Activators working through SNCA 5'UTR binding (MLPCN) | activity score, % (tested at 7.5 µM), hits read low | alpha-synuclein 5'UTR reporter, activators screen | 300,000 tested, 7.1% active; in the data active = activity score below about -60%
Numbers without * were called inactive.

O=[N+]([O-])c1nn(-c2ccc3c(c2)OCCO3)n(O)c1=NCc1ccc(F)cc1Cl was read as aSyn UTR act -140*.
`CC1CCC/C(=N\NC(=O)Nc2ccccc2)C1` (stereo unspecified) gave aSyn UTR act -142*.
`COc1ccccc1/C=C/C=N/NC(=O)c1ccccn1` gave aSyn UTR act -74*.
`COc1ccc(-c2csc(-n3ncc(C(=O)O)c3C(F)(F)F)n2)cc1` gave aSyn UTR act -76*.
C=C(CC)C(=O)c1ccc(OCC(=O)O)c(Cl)c1Cl was read as aSyn UTR act -67*.
Screening COCCN=C1NN=C(c2ccc(C)c([N+](=O)[O-])c2)CS1 returned aSyn UTR act -108*.
Screening CCOC(=O)/C(C#N)=C1/C=CN(c2ccc(C)cc2)C=N1 returned aSyn UTR act -97*.
CC(C)c1ccc(C(=O)NNC(=O)C2C3CCC(C3)C2C(=O)O)cc1 (stereo unspecified) was read as aSyn UTR act -115*.
For CC(C)(C)n1cnc2cc(NS(=O)(=O)c3ccccc3)ccc21 the results were aSyn UTR act -74*.
For CC(C)N1CC(O)=C(c2nc3ccccc3c(=O)[nH]2)C1=N the results were aSyn UTR act -75*.
CC(/C=C/c1ccco1)=N/NC(=O)OC(C)(C)C was read as aSyn UTR act -129*.
COC(=O)c1ccccc1NC(=O)NCCc1ccccc1OC was read as aSyn UTR act -134*.
Screening Cc1ccc2c(c1)C(=O)CC(c1ccc3c(c1)OCCO3)O2 (stereo unspecified) returned aSyn UTR act -96*.
Screening CC(=O)c1ccc(NC(=O)CCc2nnc3ccc(N4CCCC4)nn23)cc1 returned aSyn UTR act -95*.
COc1ccc(-c2csc(NCc3ccco3)n2)cc1 was read as aSyn UTR act -160*.
For Cn1c(/C=C/c2ccc([N+](=O)[O-])o2)nc2ccccc2c1=O the results were aSyn UTR act 98.
Screening Cc1cc(N=NC(=O)c2ccccc2O)c2ccccc2c1O returned aSyn UTR act -123*.
`Cc1cccc(NC2=NC(C)(C)N=C(N)N2)c1` gave aSyn UTR act 98.
`Cc1ccnc(NC(=O)CCNC(=O)c2ccccc2Cl)c1` gave aSyn UTR act -103*.
`Fc1ccccc1NC(=S)Nc1ccc(Br)cc1` gave aSyn UTR act -74*.
For Cc1nc2c(-c3ccc(Cl)cc3)c(C)[nH]n2c(=O)c1Cc1ccccc1 the results were aSyn UTR act 78.
For COc1ccc(C2=NN3C(C2)c2ccccc2OC32C(=O)N(C)c3ccccc32)cc1 (stereo unspecified) the results were aSyn UTR act -131*.
CCCc1cc(=O)n2[nH]c(-c3ccc(Br)cc3)cc2n1 was read as aSyn UTR act -87*.
`CC1=CN2C(=N)/C(=C/c3ccc(Sc4ccc(C)cc4)o3)C(=O)N=C2S1` gave aSyn UTR act -78*.
Cc1cccc(NC(=O)CSc2nccn2Cc2ccco2)c1C was read as aSyn UTR act -81*.
For COc1ccccc1C(=O)Nc1nnc(SCC(=O)Nc2ccc3c(c2)oc2ccccc23)s1 the results were aSyn UTR act -152*.
For Oc1ccc(N=Cc2ccc(OCc3ccccc3)cc2)cc1 the results were aSyn UTR act -92*.
Screening Cc1ccc(NC(=O)CSc2ncccc2C(=O)Oc2cccc([N+](=O)[O-])c2)cc1Cl returned aSyn UTR act -157*.
Screening O=c1c2ccccc2nc(COc2ccccc2)n1/N=C/c1ccco1 returned aSyn UTR act -86*.
Screening CC(=O)c1ccc(/C=C/c2nc3ccccc3n2C)o1 returned aSyn UTR act -91*.
COc1cc(/C=N/n2cnnc2)ccc1OCc1ccc(C)cc1 was read as aSyn UTR act -100*.
Nc1c(-c2cccc([N+](=O)[O-])c2)nc2ccccn12 was read as aSyn UTR act -83*.
OC(COc1ccc(Cl)cc1)CSc1ccccn1 (stereo unspecified) was read as aSyn UTR act -90*.
`COc1ccccc1OCCCOc1ccc([N+](=O)[O-])cc1Cl` gave aSyn UTR act -119*.
O=C(c1ccccc1)c1nc[nH]c1C(=O)Nc1ccccc1 was read as aSyn UTR act -91*.
For COc1ccc(NC(=O)c2nc(S(=O)(=O)Cc3cccc(C)c3)ncc2Cl)c(OC)c1 the results were aSyn UTR act 82.
CC(=O)NC(c1cccc([N+](=O)[O-])c1)c1ccc2cccnc2c1O (stereo unspecified) was read as aSyn UTR act 123.
Nc1c(C(=O)Nc2ccc(Br)cc2)sc2nc(-c3ccco3)ccc12 was read as aSyn UTR act -171*.
COc1cccc(NC(=O)NC2(C(F)(F)F)Oc3ccccc3O2)c1 was read as aSyn UTR act -77*.
Screening CCCOc1ccc(-c2cnc(N)s2)cc1 returned aSyn UTR act -158*.
For COc1ccc2nc(-c3ccccn3)[nH]c2c1 the results were aSyn UTR act -80*.
COc1ccc(CC(=O)Nc2ccc(-c3cn4ccccc4n3)cc2)cc1 was read as aSyn UTR act -124*.
`Cc1ccc(C(=O)Oc2ccc(-c3nccc(-c4ccccn4)n3)cc2)cc1` gave aSyn UTR act -144*.
Cc1ccc(O)c(N=Cc2sc3ccccc3c2Cl)c1 was read as aSyn UTR act -90*.
`CN(C)CCNc1nc2sc3c(c2c(=O)n1CCc1ccccc1)CCCCC3` gave aSyn UTR act -87*.
`N/C(=N\c1nc2ccccc2o1)NC(=O)c1ccc(Cl)cc1` gave aSyn UTR act -87*.
`CCCn1c(N2CCN(CC(=O)c3c(C)n(C)c4ccc(OC)cc34)CC2)nc2c1c(=O)[nH]c(=O)n2C` gave aSyn UTR act 63.
Screening O=C(Nc1ccc(N2CCCCC2)cc1)c1ccc2c(c1)OCCO2 returned aSyn UTR act -87*.
`Cc1ccc2sc(NC(=O)C3CC3)nc2c1C` gave aSyn UTR act -73*.
CN(c1cccc(NC(=O)Nc2cccc(Cl)c2)c1)S(C)(=O)=O was read as aSyn UTR act -92*.
`CCOC(=O)Cc1cc(-c2ccc(F)cc2)nc2ccc3ccccc3c12` gave aSyn UTR act -63*.
For CCn1cc(Cl)c(C(=O)Nc2ccccc2C(N)=O)n1 the results were aSyn UTR act -87*.
O=C(/C=C\c1ccco1)Nc1nc(-c2ccccc2)cs1 was read as aSyn UTR act -121*.
For O=C(CN1CCN(Cc2ccccc2Cl)CC1)N/N=C/C=C/c1ccco1 the results were aSyn UTR act -77*.
Cc1ccc2nc(-c3ccc(NC(=O)C(C)N4C(=O)c5ccccc5C4=O)cc3)sc2c1 (stereo unspecified) was read as aSyn UTR act -102*.
O=C(NCc1ccccc1)c1cc(-c2cccc(O)c2)on1 was read as aSyn UTR act -66*.
Screening CC(C)c1ccc(/C=C2\SC(=S)N(CCC(=O)NCCCn3ccnc3)C2=O)cc1 returned aSyn UTR act 98.
Screening Cc1[nH]c2ccc(C(=O)NC3CCC(C)CC3)cc2c1C (stereo unspecified) returned aSyn UTR act -148*.
`COc1ccc(-c2cc3nc(CCl)[nH]c(=O)c3s2)cc1` gave aSyn UTR act 71.
Screening COc1ccc(C2CC(c3cccs3)=NN2c2nc(-c3ccccc3)cs2)cc1OC (stereo unspecified) returned aSyn UTR act -64*.
CC(N=c1ccccn1C(=O)Nc1ccc(Cl)cc1)c1ccco1 (stereo unspecified) was read as aSyn UTR act -121*.
CC(C)c1nnc(NC(=O)COc2ccccc2[N+](=O)[O-])s1 was read as aSyn UTR act -154*.
Screening O=C(/C=C/c1ccccc1)NCc1ccco1 returned aSyn UTR act -72*.
For O=C(Nc1ccc(Cl)cn1)Nc1ccc(Cl)cn1 the results were aSyn UTR act -77*.
